Over roughly 33,000 sequences, “E-score (-0.5 to 0.5)” has its median near -0.043; the highest 2% begin near 0.37. The sample holds the highest values, similar sequences and a random draw of the others, so the mix is not that of the screen.
molecular target: T1, Upc2 (UniProt Q12151); experiment: PBM E-score (8-mer binding enrichment) (E-score (-0.5 to 0.5)); higher = stronger / more preferred TF binding; settings: protein concentration: 200 nM; construct: GST-full length
T1 sequence: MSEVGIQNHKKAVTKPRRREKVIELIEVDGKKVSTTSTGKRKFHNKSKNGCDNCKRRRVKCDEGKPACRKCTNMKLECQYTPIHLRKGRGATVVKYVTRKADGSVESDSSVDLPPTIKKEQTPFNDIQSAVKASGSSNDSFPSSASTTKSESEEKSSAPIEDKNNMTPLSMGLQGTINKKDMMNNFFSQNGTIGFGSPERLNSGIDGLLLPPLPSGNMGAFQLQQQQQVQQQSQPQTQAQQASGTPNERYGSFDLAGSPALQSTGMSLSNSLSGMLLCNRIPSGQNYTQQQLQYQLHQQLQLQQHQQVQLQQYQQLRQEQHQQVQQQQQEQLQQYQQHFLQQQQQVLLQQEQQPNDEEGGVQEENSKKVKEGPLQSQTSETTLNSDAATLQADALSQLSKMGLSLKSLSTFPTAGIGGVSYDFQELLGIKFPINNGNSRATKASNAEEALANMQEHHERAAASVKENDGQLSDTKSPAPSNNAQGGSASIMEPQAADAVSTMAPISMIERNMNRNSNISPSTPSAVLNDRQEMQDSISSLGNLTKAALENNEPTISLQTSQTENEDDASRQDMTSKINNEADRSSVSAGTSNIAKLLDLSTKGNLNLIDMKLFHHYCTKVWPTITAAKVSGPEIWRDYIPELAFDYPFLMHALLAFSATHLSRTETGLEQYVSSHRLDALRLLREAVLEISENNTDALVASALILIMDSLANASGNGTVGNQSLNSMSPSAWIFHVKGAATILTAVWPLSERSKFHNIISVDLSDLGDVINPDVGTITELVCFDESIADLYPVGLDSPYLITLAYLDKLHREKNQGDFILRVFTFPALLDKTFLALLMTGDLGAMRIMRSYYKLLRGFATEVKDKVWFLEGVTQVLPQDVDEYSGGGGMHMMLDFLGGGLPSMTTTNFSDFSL
Protocol: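 Universal 'all 10-mer' protein binding microarrays (Agilent AMADID 015681) probed with GST-tagged S. cerevisiae TFs (full-length or DBD) made by in vitro transcription/translation (PURExpress), about 100-200 nM. Bound TF was detected with fluorescent anti-GST. Each ungapped 8-mer (which stands for itself and its reverse complement) is scored by the PBM enrichment score (E-score), a modified Wilcoxon-Mann-Whitney statistic from -0.5 to +0.5, computed with the Universal PBM Analysis Suite. Scale: above 0.35 generally sequence-specific binding.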

Row | Sequence | PBM E-score
1 | AATTCGTG | -0.0513
2 | AACTATGC | 0.051
3 | CCGTTAAA | 0.33
4 | CCTTATAA | 0.0883
5 | AGCAAGAG | -0.203
6 | GAGGGCGC | -0.0991
7 | ACGACACC | 0.374
8 | CTATAGCA | -0.0859
9 | CTACGGTA | 0.122
10 | GACGATAC | 0.124
11 | CCCATACG | 0.407
12 | CTTCATAA | -0.121
13 | ACGACACG | 0.295
14 | TTACTGAA | 0.182
15 | AACTAGTA | -0.0317
16 | CACGATAC | 0.197
17 | AAGTATAT | 0.104
18 | AAAACGAG | 0.316
19 | ACGAGCCA | 0.408
20 | GAAAACTC | -0.114
21 | GAACGACA | 0.437
22 | ATACGACA | 0.477
23 | AGTCGAAG | -0.273
24 | GTTTACGA | 0.471
25 | AGGAGCCG | -0.224

Row | Sequence | PBM E-score
26 | GAAGGCGC | -0.132
27 | CACACTTA | -0.00527
28 | CTGAACTA | -0.104
29 | AGCTAATC | -0.0679
30 | ATATAATA | -0.0226
31 | GCGTTTAA | 0.4
32 | ATTGTACA | -0.0603
33 | ATGGTATC | 0.15
34 | ACTTATCG | 0.00736
35 | AGTCGTAT | 0.467
36 | CAAACCGG | -0.0596
37 | ATAGCGAC | 0.17
38 | TAACGATA | 0.387
39 | GGCCTCTA | -0.0932
40 | AATATACG | 0.465
41 | ATACGGTC | 0.418
42 | CGTTTAAC | 0.473
43 | CAGACTGA | -0.0971
44 | CATACGGG | 0.367
45 | ACGAGGCG | 0.4
46 | ACTTCGTC | 0.0529
47 | CTCGCTGA | -0.136
48 | TTACGAAA | 0.41
49 | TAATCGTA | 0.42
50 | AGTATGTA | 0.0299

Row | Sequence | PBM E-score
51 | CATACGGA | 0.365
52 | GACCAAGC | -0.234
53 | ATATCGTC | 0.0922
54 | AGGTATAT | -0.0562
55 | CCCGAGCC | -0.0326
56 | AACGAAGC | 0.408
57 | AGGACAGA | -0.347
58 | CTATAATA | -0.055
59 | CACGAGGC | 0.116
60 | AATTGAGC | -0.0691
61 | ACCGTAGG | -0.135
62 | ACGAAAGG | 0.32
63 | ACGCCATC | -0.0963
64 | CGGTACGC | 0.324
65 | CTGGGTGC | -0.106
66 | GCGTTTCA | -0.0903
67 | GCTTAGCA | -0.00347
68 | ATCGTTCG | 0.384
69 | ACCTGGAA | 0.0285
70 | CCTTTACC | -0.191
71 | CCGACGCG | 0.16
72 | CATCATTA | -0.0416
73 | CATAAACA | -0.00956
74 | GACGCTCC | -0.0386
75 | CTTGCACC | 0.0237

Row | Sequence | PBM E-score
76 | GCCTATCA | -0.187
77 | AATACGTA | 0.196
78 | CTCTTCCA | -0.0797
79 | ACTCGTTC | 0.46
80 | ACACGAGG | 0.248
81 | AGATTGCT | -0.117
82 | GGGTACCA | -0.275
83 | CCGTTCGC | 0.201
84 | CCGGTTAG | 0.0696
85 | CCAAGCTA | -0.182
86 | CGCTGGGA | -0.0151
87 | GATCACAA | -0.0358
88 | TGTACACA | 0.0892
89 | ATTTAACC | -0.0686
90 | CTTATGCC | -0.0216
91 | CCAAAACG | 0.114
92 | AGTTCGTA | 0.439
93 | GACGACAA | 0.0707
94 | ATCGAAGC | -0.00965
95 | CCGTAAAG | 0.395
96 | ATGCACCA | -0.188
97 | ATTATAAC | -0.061
98 | AGCAGAGG | -0.293
99 | ATACGGAG | 0.411
100 | AGTCGTCA | -0.167

Row | Sequence | PBM E-score
101 | CCCCATAC | 0.174
102 | CGTTTGAC | 0.363
103 | CTACGGGC | -0.0221
104 | TCGTTCCA | 0.46
105 | AATGCAGA | -0.0923
106 | GTTAGCGA | 0.194
107 | ATATAAGA | 0.22
108 | ACCCGTCA | -0.119
109 | AAAAGGGA | -0.2
110 | AATACGAG | 0.457
111 | ACAGTACC | -0.176
112 | ACGTTTCA | 0.116
113 | AGTACCTA | -0.109
114 | AGCGCAAC | 0.149
115 | CGGTCGTA | 0.442
116 | CCTGCGCG | -0.0152
117 | AATTAACG | 0.272
118 | CTACCACA | -0.234
119 | CGTTACGC | 0.282
120 | CCTCCTCC | -0.105
121 | AGTATGGC | -0.129
122 | TAAAGCCA | 0.0825
123 | CCTTACGA | 0.407
124 | ACTACGAA | 0.185
125 | ATTTTACC | 0.00835

Row | Sequence | PBM E-score
126 | GCACGCGA | -0.0589
127 | CTTCGTAC | 0.458
128 | GCATACAA | -0.0164
129 | AAATACGT | 0.109
130 | AGCGAGTG | 0.204
131 | CATACGAA | 0.466
132 | CAGATTCC | -0.195
133 | AACGTATC | 0.142
134 | AGTTTATC | 0.115
135 | ACGACTCG | 0.381
136 | CACGATGG | 0.0566
137 | CGGTCGGA | -0.0376
138 | AGCGATCA | 0.11
139 | AAATACGA | 0.449
140 | AAACGTAC | 0.33
141 | CCGATCTC | -0.136
142 | GTTAGCCA | -0.0759
143 | CAGTTTAG | -0.0566
144 | CCTTACGC | 0.193
145 | AAAGGCTA | -0.173
146 | GGGTTACC | 0.0304
147 | TAGATTAA | 0.104
148 | ACTTACTG | -0.00843
149 | ATACGGGA | 0.382
150 | CCATCAAG | -0.12

Row | Sequence | PBM E-score
151 | TCCGAACA | -0.0096
152 | CGTAAACC | 0.364
153 | AAAAACGG | 0.117
154 | CGACGATA | 0.169
155 | CATACGCA | 0.313
156 | ACAGAGCG | -0.0821
157 | CTACAACC | 0.0888
158 | ATCGACAA | 0.0687
159 | CGCCGCTC | -0.0776
160 | CATGTACG | 0.409
161 | ACACGAAT | 0.258
162 | AAGCTACA | -0.125
163 | ATCTTACA | 0.0167
164 | CCGTAAAC | 0.396
165 | GTGTGGCA | -0.371
166 | AATACGAT | 0.395
167 | CCCGTAGC | 0.0891
168 | AACACTGA | 0.0163
169 | AGCGAGAG | 0.229
170 | AACCTCGT | 0.372
171 | AACGTTGA | 0.0964
172 | ACACGATG | 0.166

From the supplement of paper PMC3334620
